These results are taken from PubChem BioAssay (NCI).

Compounds without any hit were thinned out: in the full panel of roughly 83,000, 20% have a hit.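 Note: values are percent growth. 100 is the growth of untreated cells, values between 100 and 0 indicate rising inhibition; between -100 and 0 indicates cell death.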 Calls of active or inactive are those of the source. How the source made its calls: active means growth percent below 10; inactive means the rest.

Holding throughout (assay): NCI-60 one-dose screen, 48 h (100 = growth as untreated, 0 = no growth, -100 = all killed)
Experiment [1] deals with NCI-H226 lung. The settings on record: 10 µM.
The test system of experiment [2] is NCI-H322M lung. As to conditions: 10 µM.
For experiment [3], the system named is HOP-62 NSCLC. The settings on record: 10 µM.
Experiment [4] relates to NCI-H460 lung. As to conditions: 10 µM.
Experiment [5] has as its system HOP-92 NSCLC. The settings on record: 10 µM.
Experiment [6] relates to NCI-H522 lung. The settings on record: 10 µM.
The test system of experiment [7] is A549/ATCC NSCLC. The settings on record: 10 µM.
Experiment [8] concerns COLO 205 colon. As to conditions: 10 µM.
Experiment [9] concerns SF-268 CNS. The settings on record: 10 µM.
Experiment [10] relates to SF-295 CNS. The settings on record: 10 µM.
Experiment [11] relates to SF-539 CNS. As to conditions: 10 µM.
Experiment [12] relates to M14 melanoma. The settings on record: 10 µM.
Experiment [13] deals with HCT-15 colon. As to conditions: 10 µM.
Experiment [14] deals with SNB-75 CNS. As to conditions: 10 µM.
Experiment [15] concerns SNB-19 CNS. The settings on record: 10 µM.
In experiment [16] the test system is U251 CNS. As to conditions: 10 µM.
The test system of experiment [17] is PC-3 prostate. The settings on record: 10 µM.
The subject of experiment [18] is SK-MEL-5 melanoma. The settings on record: 10 µM.
Experiment [19] relates to UACC-62 melanoma. As to conditions: 10 µM.
The subject of experiment [20] is MDA-MB-468 breast. As to conditions: 10 µM unless noted.

On to `CC1(C)CC[C@]2(C(=O)O)CC[C@]3(C)C(=CCC4[C@@]5(C)C[C@@H](O)[C@@H]6OC(c7cccc(F)c7)OC[C@@]6(C)C5CC[C@]43C)C2C1` (stereo not given in full), for which the growth in [1] was 39.9% (inactive); in [2], 34.2% (inactive); in experiment [3], 49.5% (inactive); in experiment [4], 27.6% (inactive); in experiment [5], 41.9% (inactive); in experiment [6] it was 8.76% (active). In addition, the growth is 19.8% (inactive) in [7]; 15.2% (inactive) in [8]; 55.6% (inactive) in experiment [9]; 42.7% (inactive) in experiment [10]; 70.2% (inactive) in experiment [11]; 46% (inactive) in [12]. For the same compound, the growth is 23% (inactive) in [13]; 81.6% (inactive) in experiment [14]; 45.7% (inactive) in experiment [15]; 11.6% (inactive) in [16]; 32.1% (inactive) in [17]; 45.9% (inactive) in experiment [18]. In addition, the values for the growth in experiment [19] and in [20] were 49.7% (inactive) and 23.5% (inactive), respectively.

For the compound `COc1cc(-c2nc3ccc(C)cc3[nH]2)ccc1OCc1nnc(-c2ccccc2Br)o1`, the growth in [1] is 65.3% (inactive); in experiment [2] it was 87.3% (inactive); in experiment [3] it was 73.7% (inactive); in [4], 72.8% (inactive); in experiment [5], 84.3% (inactive); in experiment [6], 64% (inactive). In addition, the growth is 65.1% (inactive) in experiment [7]; 72.8% (inactive) in experiment [8]; 79.3% (inactive) in [9]; -0.44% (active) in experiment [10]; 24.4% (inactive) in experiment [11]; 71.2% (inactive) in experiment [12]. In addition, the growth in experiment [13] was 36.4% (inactive); in experiment [14], 112% (inactive); in experiment [15], 73.9% (inactive); in [16] it was 57.7% (inactive); in experiment [17], 56.1% (inactive); in experiment [18] it was 41.1% (inactive). For the same compound, the results for the growth in [19] and in experiment [20] were 92% (inactive) and 61.6% (inactive), respectively.

Consider `Fc1ccc(/C=C/c2nc3ccccc3n3c(-c4ccc(Cl)cc4)nnc23)cc1`, for which the growth in experiment [1] is 77.4% (inactive); in experiment [2] it was 89.6% (inactive); in experiment [3] it was 107% (inactive); in [4], 59.6% (inactive); in experiment [5], 67.6% (inactive); in experiment [6], -81.7% (active). For the same compound, the growth in experiment [7] was 82% (inactive); in [8] it was 67.8% (inactive); in experiment [9], 78% (inactive); in experiment [10], 128% (inactive); in experiment [11] it was 85.5% (inactive); in experiment [12] it was 63.8% (inactive). Besides, the growth in experiment [13] is 24% (inactive); in experiment [14] it was 86.8% (inactive); in [15], 86.2% (inactive); in [16] it was 73% (inactive); in experiment [17] it was 72.5% (inactive); in [18], 76.5% (inactive). In addition, the figures for the growth in [19] and in [20] were 70.2% (inactive) and -2.32% (active), respectively.

Take `O=C1S/C(=C\c2ccc([N+](=O)[O-])cc2)C(=O)N1CCN1CCCCC1`: the growth was 105% (inactive) in experiment [1]; 107% (inactive) in [2]; 112% (inactive) in experiment [3]; 115% (inactive) in [4]; 146% (inactive) in experiment [5]; 99.7% (inactive) in experiment [6]. Further, the growth in experiment [7] is 110% (inactive); in [8], 113% (inactive); in [9] it was 112% (inactive); in experiment [10], 111% (inactive); in [11], 112% (inactive); in experiment [12] it was 98.6% (inactive). Further, the growth was 92.6% (inactive) in [13]; 104% (inactive) in experiment [14]; 98.6% (inactive) in experiment [15]; 102% (inactive) in experiment [16]; 94.3% (inactive) in [17]; 101% (inactive) in experiment [18]. Also, the growth is 99.6% (inactive) in [19] and 99.5% (inactive) in [20].

On to `CC1[C@H]2[C@H](C[C@H]3[C@@H]4CC=C5c6sc(Nc7cccc(Cl)n7)nc6CC[C@]5(C)[C@H]4CC[C@@]32C)O[C@]12CC[C@@H](C)CO2` (stereo not given in full), for which the growth in [1] is 81.5% (inactive); in experiment [2], 102% (inactive); in experiment [3], 116% (inactive); in experiment [4], 85.7% (inactive); in [5], 99.6% (inactive); in [6] it was 65.8% (inactive). The growth in experiment [7] was 96.1% (inactive); in experiment [8] it was 70.2% (inactive); in experiment [9], 86.9% (inactive); in experiment [10] it was 109% (inactive); in experiment [11], 110% (inactive); in experiment [12], 77.4% (inactive). The growth in experiment [13] is 73.9% (inactive); in experiment [14], 127% (inactive); in [15], 96.6% (inactive); in experiment [16], 92.2% (inactive); in experiment [17], 48% (inactive); in experiment [18], 59.3% (inactive). For the same compound, the growth was 54.5% (inactive) in experiment [19] and 93.6% (inactive) in experiment [20].

On to `O=[N+]([O-])c1cccc(-c2nnc3c(/C=C/c4ccccc4O)nc4ccccc4n23)c1`, for which the growth in experiment [1] was 33.1% (inactive); in experiment [2], 55.8% (inactive); in experiment [3], 52.8% (inactive); in experiment [4] it was 28.8% (inactive); in [5], 51.2% (inactive); in [6] it was 55.3% (inactive). The growth in experiment [7] is 57.8% (inactive); in experiment [8] it was 41.3% (inactive); in [9], 77.7% (inactive); in [10], 62.5% (inactive); in experiment [11] it was 46.2% (inactive); in experiment [12], 29.8% (inactive). Moreover, the growth in experiment [13] was 52.5% (inactive); in experiment [14] it was 102% (inactive); in [15], 87% (inactive); in [16] it was 76.7% (inactive); in experiment [17] it was 52.2% (inactive); in experiment [18] it was 19.6% (inactive). The growth in [19] was 16% (inactive); in experiment [20], 52% (inactive).

As for `CCOC(=O)C1=C(N)N(c2ccc(C)cc2)C2=C(C(=O)CC(C)(C)C2)C1c1ccccc1Br` (stereo not given), the growth in experiment [1] is 84.9% (inactive); in experiment [2] it was 99% (inactive); in experiment [3], 90.8% (inactive); in experiment [4], 53.5% (inactive); in experiment [5], 71.6% (inactive); in [6], 67.5% (inactive). Also, the growth in experiment [7] was 80.9% (inactive); in [8], 62.7% (inactive); in experiment [9] it was 99.3% (inactive); in experiment [10], 90.5% (inactive); in [11], 104% (inactive); in [12], 83% (inactive). The growth is 58.4% (inactive) in [13]; 87.2% (inactive) in experiment [14]; 86.7% (inactive) in experiment [15]; 80.7% (inactive) in experiment [16]; 32.4% (inactive) in experiment [17]; 77.4% (inactive) in experiment [18]. The growth in experiment [19] is 71.8% (inactive); in experiment [20], 77% (inactive).

Regarding `COc1ccccc1-n1cc(C#N)c(N)c1C(=O)c1ccc(Cl)cc1Cl`, the growth in experiment [1] is 34.5% (inactive); in experiment [2], 48% (inactive); in [3], 38.2% (inactive); in experiment [4], 12.5% (inactive); in experiment [5], 44.2% (inactive); in experiment [6] it was -55.6% (active). For the same compound, the growth in [7] was 41.9% (inactive); in experiment [8], 19.6% (inactive); in experiment [9], 47.3% (inactive); in experiment [10], 19.9% (inactive); in [11], -0.792% (active); in [12], 20.4% (inactive). The growth in experiment [13] was 24.4% (inactive); in experiment [14], -22.8% (active); in experiment [15], 30.1% (inactive); in [16], 16.6% (inactive); in experiment [17], 18.8% (inactive); in experiment [18], 17.3% (inactive). For the same compound, the figures for the growth in experiment [19] and in experiment [20] were 26.9% (inactive) and 15.8% (inactive), respectively.
